# Inconclusive results are not listed. Unmarked numbers belong to inactive results. Calls of active or inactive are those of the source. Calls follow the shape of the dose curve; as a rule, active = well fitted inhibition curve with a large enough effect; inconclusive = small, poorly fitted or top-dose-only effect; inactive = flat fitted curve, though single readings scatter.
# Test: CHOP2 Reporter Counterscreen Assay for Inhibitors of Ubiquitin-specific Protease USP2a;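 also: activated enterokinase alone at 50 pM in a cell-free format rather than USP2a or CHOP2; nearly all actives have a fitted effect of over 55% in size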
# Settings: purified enterokinase, fluorogenic substrate, 485/531 nm; series mostly up to 38.3 µM; activity change, negative = inhibition: at the top concentration
# In short: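 Cell-free counterscreen with pre-activated enterokinase alone (50 pM final) in 20mM Tris-HCl pH 8.0, 2mM CaCl2, 2mM beta-mercaptoethanol, 0.05% CHAPS; compound preincubation 30 min RT, reporter substrate 25nM final, fluorescence read after 10 min (Ex 485/Em 531).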
# % is scaled to controls: 0 for no effect and ±100 for the full control effect; potency is read from the fitted curve at half-maximal effect.
Compound,"activity change, negative = inhibition [%]",Potency
Cc1cc(C)n2nc(S(=O)(=O)NCCc3ccccc3)nc2n1,-2.84,–
Cc1ccc(C(=O)CSc2nnc(CNc3nc(-c4ccccc4)cs3)n2C)cc1,-7.24,–
O=C(Nc1nnc(SCC(=O)N2CCCC2)s1)C1CC(=O)N(c2ccc(F)cc2)C1 (stereo not given),–,10 µM (active)
CC(C)Cn1c(SCC(N)=O)nnc1-c1cccc(S(=O)(=O)N2CCOCC2)c1,1.51,–
CCCCCCCCCCOC(=O)Cn1c(COc2ccc(Cl)cc2)[n+](C)c2ccccc21,–,8.91 µM (active)
Cc1cc(SCC(=O)NC2CCCCC2)nc2ccccc12,1.52,–
O=C(O)/C=C/c1ccc(S(=O)(=O)Nc2ccccc2C(=O)Nc2ccc(F)cc2)cc1,-6.94,–
COc1cc2c(C(=O)N3CCN(c4cccc(Cl)c4)CC3)cn(CC(C)C)c(=O)c2cc1OC,-1.58,–
COC(=O)c1c(NC(=O)c2cccnc2)sc(C)c1C,3,–
CCOC(=O)CN1C(=O)S/C(=C/c2ccc(O)c([N+](=O)[O-])c2)C1=O,-6.49,–
CCn1c(=O)c(C(=O)Nc2ccccc2S(N)(=O)=O)c(O)c2ccccc21,–,11.2 µM (active)
CCC1=[N+](CC(=O)c2ccc(Br)cc2)CCn2c(C)ccc21,-22,–
O=C1N=c2ccccc2=C1c1sc(Nc2ccc(O)cc2)nc1O,–,8.91 µM (active)
CC(C)(C)[C@H]1COC(=O)[C@@H](Cc2ccc(F)cc2)C/C=C\C[C@@H](CC(=O)N[C@@H](CO)Cc2ccccc2)C(=O)N1,6.11,–
O=C(CC1Oc2ccccc2NC1=O)NCc1ccc(Cl)cc1 (stereo not given),-6.43,–
O=C(NN1C(=O)/C(=C/C=C/c2ccco2)SC1=S)c1ccncc1,–,2.51 µM (active)
CCC(C)(C(=O)NC1CCCCC1)N(C(=O)C1CCC(=O)N1)c1ccccc1 (stereo not given),-1.78,–
COC(=O)C1CCN(C(=O)c2cc(-c3ccco3)nc3ccccc23)CC1,–,3.98 µM (active)
CCn1c2ccccc2c2nc3ccccc3nc21,2.3,–
O=C1NC[C@@H](c2ccccc2)OC(=O)[C@@H](Cc2ccc(F)cc2)CC/C=C/C[C@@H]1CC(=O)N(CCO)Cc1ccccc1,-2.43,–

Compound,"activity change, negative = inhibition [%]",Potency
O=[N+]([O-])c1ccc(Sc2nnnn2-c2ccccc2)c(Cl)c1,-1.14,–
CCc1cc2c(=O)c(-n3cnc4ccccc43)coc2cc1O,-1.67,–
O=C(Nc1cccc(Cl)c1)Nc1nnc(CC2=CCCCC2)s1,2.28,–
COc1ccc2[nH]c(=O)c(CN(Cc3ccco3)Cc3nnnn3Cc3ccccc3)cc2c1,0.775,–
O=C1NC(=Nc2ccc3ccccc3c2)S/C1=C/c1ccco1,–,10 µM (active)
CC(=O)c1cccc(NC(=O)C(C)OC(=O)c2cc(=O)[nH]c3ccccc23)c1 (stereo not given),–,1 µM (active)
Nc1c(C(=O)NC2CC2)sc2nc3c(c(-c4ccco4)c12)CC/C3=C/c1ccco1,–,2.24 µM (active)
CC(=O)c1ccc(NC(=O)CC(NCCC2=CCCCC2)C(=O)O)cc1 (stereo not given),2.06,–
Cc1c(C(=O)Nc2ccc3c4c(cccc24)CC3)cccc1[N+](=O)[O-],-0.0061,–
COc1cccc(N2C(=O)C3CCCN3C2c2ccc(N(C)C)cc2)c1 (stereo not given),1.86,–
COCCn1nnnc1CN(CCc1ccccc1)Cc1cc2ccc(C)cc2[nH]c1=O,0.684,–
O=[N+]([O-])c1cc(-c2ccc(/C=N\n3cnnc3)o2)cc([N+](=O)[O-])c1,–,10 µM (active)
NC(=O)c1ncc(C(F)(F)F)cc1Oc1cccc(F)c1,-0.938,–
CCCOc1ccc(-c2nc(C#N)c(N3CCN(CC)CC3)o2)cc1,-0.81,–
COc1cc(OC)cc(-c2c(C#Cc3ccsc3)c3cc(-c4ccc(OC)c(F)c4)ccc3n2C)c1,3.47,–
Cc1ccc(NS(=O)(=O)c2cccc(C(=O)OCC(=O)NCc3ccco3)c2)cc1,–,10 µM (active)
O=C(NC12CC3CC(CC(C3)C1)C2)C1=COCCO1,-0.965,–
O=c1/c(=C/c2ccco2)sc2n1CN(c1cccc(Br)c1)CN=2,-0.633,–
CCOc1ccc(NC(=O)c2cccc(-n3cnnn3)c2)cc1,7.23,–
COc1ccc(S(=O)(=O)N2CCCCC2)cc1NC(=O)Cc1c[nH]c2ccccc12,-6.03,–

# From PubChem BioAssay AID493169 (National Center for Advancing Translational Sciences (NCATS), 2011)
